# Test results: PubChem BioAssay AID504834 (National Center for Advancing Translational Sciences (NCATS), 2011)
# The whole screen tested about 320,000 compounds, of which about 22,000 (6.9%) were called active. Not shown: some 27% with an inconclusive outcome. The entries come from a sample that favours actives as a whole. A number with no mark means an inactive call. Calls come from the whole dose curve; as a rule, active = well fitted inhibition curve with a large enough effect; inconclusive = small, poorly fitted or top-dose-only effect, or another doubt; inactive = no such curve, though single readings can be large or run the other way.
# Assay: Primary qHTS for delayed death inhibitors of the malarial parasite plastid, 96 hour incubation
# Details: P. falciparum luciferase reporter growth; series mostly up to 28.7 µM; activity change, negative = inhibition: at the top concentration
# Procedure, shortened: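 P. falciparum expressing integrated firefly luciferase grown in erythrocytes (2% hematocrit, 0.05% parasitemia final) with compounds for 96 hours at 37 C, 5% CO2. Growth inhibition read as loss of luminescence after adding luciferase detection reagent.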
# % is set by controls: 0 for no effect and ±100 for the full control effect; potency is the fitted concentration of half-maximal effect.
Compound,"activity change, negative = inhibition [%]",Potency
Cc1ccc(C)c(N2CCN(S(=O)(=O)c3c(C)[nH]c(C)c3C(=O)N3CCCC3)CC2)c1,-2.64,–
COC(=O)c1ccc(NS(=O)(=O)c2cc3c4c(c2)C(C)C(=O)N4CCC3)cc1 (stereo not drawn),4.26,–
COC(=O)c1cc(C(=O)NC(C)C2CC3CCC2C3)cc([N+](=O)[O-])c1 (stereo not drawn),0,–
O=C(COc1ccccc1Cl)N1CCCCCCC1,-12.9,–
COc1ccc(Nc2cc(=O)oc3ccccc23)cc1,–,2.62 µM (active)
CN(CC(=O)Nc1ccc(F)c(F)c1F)C(=O)C1CC(=O)N(C2CCCC2)C1 (stereo not drawn),51.1,–
O=C(O)CC/C(=C\c1cc2c(cc1Br)OCO2)c1nc2ccccc2s1,34.1,–
COP(=O)(NS(=O)(=O)c1ccccc1)OC,–,5.22 µM (active)
CN(C)S(=O)(=O)c1ccc(N2CCCC2)c(C(=O)Nc2cccc(F)c2)c1,86.2,–
COc1ccccc1CNC(=O)COC(=O)c1sc(C)nc1C,7.8,–
Cc1ccc(Cl)cc1NC(=S)N(CCN(C)C)Cc1cccs1,42.5,–
COc1cc(C(=O)NCc2nnc(SCC(=O)c3ccc(Cl)cc3)o2)cc(OC)c1OC,8.44,–
COCCCN1C(=O)c2ccc(C(=O)OCC(=O)NCc3ccccc3OC)cc2C1=O,2.31,–
O=[N+]([O-])c1cccc(S(=O)(=O)NCc2ccccn2)c1,15.5,–
CCCCn1c(SCC(=O)N2CCCC2=O)nc2cc(S(N)(=O)=O)ccc21,-21.5,–
O=C1CCN(CCCc2ccccc2)CCN1CCO,5.15,–
O=C(Nc1ccc(O)cc1)c1ccccc1O,28.8,–
Cc1ccc(OCc2nc3ccccc3n2C)cc1,1.42,–
COc1ccc(C)cc1NC(=O)CNCc1cccs1,–,11.7 µM (active)
O=C(c1cccc(Br)c1)N1CCN(C2=NS(=O)(=O)c3ccccc32)CC1,24.3,–
Cc1ccccc1NC(=S)N(CCCN1CCOCC1)Cc1cccs1,–,3.7 µM (active)
COc1ccc(CNC(=O)C(=O)N2CCC3(CC2)OCCN3S(=O)(=O)c2ccc(C)cc2)cc1,4.09,–
CCc1ccccc1NC(=O)/C(=C/c1ccccc1)c1ccccc1,–,8.28 µM (active)
CC(=O)c1ccccc1NC(=O)C1CC(=O)N(c2ccc3c(c2)OCCO3)C1 (stereo not drawn),-15.7,–
COC(=O)c1[nH]c2ccc(Br)cc2c1NC(=O)Oc1ccccc1,91.2,–
Cc1nn(-c2ccccc2)c(Cl)c1/C=N/NC(=O)c1nn(C)cc1[N+](=O)[O-],-22,–
O=C(N/N=C/c1ccc(O)c2ccccc12)c1cccnc1,51.5,–

Compound,"activity change, negative = inhibition [%]",Potency
CC1(C)CC(=O)C=C(c2ccc(Cl)c(C(F)(F)F)c2)C1,–,5.86 µM (active)
Cc1c(C=O)n(C)n(-c2ccccc2)c1=O,30.2,–
Cn1c(O)c(C=NCCN2CCNCC2)c(=O)n(C)c1=O,–,9.28 µM (active)
COc1cccc(CC(=O)Nc2ccc(-c3csc(C)n3)cc2)c1,-16.2,–
Cc1ccc(S(=O)(=O)N(C)CC(=O)OCC(=O)Nc2ccccc2)cc1,51.8,–
CC(CN1CCOCC1)OC(=O)c1ccc(Cl)cc1Cl (stereo not drawn),5.52,–
Cc1sc2ncn(CC(=O)NCCN(C)C)c(=O)c2c1S(=O)(=O)N1CCC(C)CC1,8.01,–
COc1cccc(OC)c1C(=O)Nc1c(C(=O)N2CCN(c3ccccn3)CC2)oc2ccccc12,-0.184,–
O=C(CSc1nnc(CN2CCCC2)n1-c1ccc(F)cc1)c1ccc2c(c1)OCO2,29.9,–
COc1ccccc1C(=O)NC(=O)COC(=O)C1CC1,24.6,–
Cc1cc(Br)ccc1NC(=S)NC1CCCC1,-23.9,–
Cc1ccc(NC(=O)COc2ccc(/C=N\NC(=O)c3cccnc3)cc2)cc1C,-17.2,–
COc1ccc(CNC(=O)CSc2n[nH]c(N)n2)cc1OC,5.59,–
CCC(CC)COC(=O)C1=C(C)NC(=O)NC1c1ccc([N+](=O)[O-])cc1 (stereo not drawn),–,4.65 µM (active)
Cc1cc(C(=O)NNC(=O)c2ccccc2O)c(C)o1,57.1,–
Cn1nc(C(C)(C)C)c([N+](=O)[O-])c1C(N)=O,5.19,–
COc1ccc(C(CC(=O)O)NC(=O)Cc2ccccc2)cc1 (stereo not drawn),–,2.94 µM (active)
Cc1ccc(C)c(-n2c(SCC(=O)O)nc3sc4c(c3c2=O)CCCC4)c1,-7.37,–
CCOC(=O)C1=C(C)NC(SC)=NC1c1ccccc1 (stereo not drawn),-21.1,–
COc1ccc(Cc2nc(-c3ccccn3)no2)cc1OC,14.9,–
CCN(CC)C(=O)N1CCN(C(=O)c2ccc(C)cn2)CC1,–,11.7 µM (active)
CCOc1ccc(Cn2nnc(C(=O)NCc3ccccc3)c2N)cc1,2.1,–
O=C(CC1C(=O)NCCN1CC(c1ccccc1)c1ccccc1)NCC1CCOCC1 (stereo not drawn),63.7,–
Cc1cc2oc(=O)cc(CN(C)Cc3ccc(OC(F)F)cc3)c2cc1Cl,–,2.62 µM (active)
CC(C)c1ccc(S(=O)(=O)N2CCC3(CC2)OCCO3)cc1,72.8,–
CC1CN(C(=O)CCC(=O)NC2CCN(Cc3ccccc3)CC2)c2ccccc2O1 (stereo not drawn),4.48,–
